Many of the other results were omitted from the sample, so hits are more common in it than they were.
nsP2pro inh: CHIKV nsP2 protease inhibition, primary qHTS; Q8JUX6; 31,000 compounds, 1.1% hits; Potency, µM (top dose mostly 24.9 µM), for inactives: top-dose activity change, negative = inhibition, actives largely listed as inhibitors; FRET peptide cleavage, nsP2pro, fluorescence 1 h; note: nearly all actives have a fitted effect of over 60% in size
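Recombinant nsP2pro (150 nM) was preincubated with compound 15 min at room temperature in 10 mM Tris-HCl pH 8.0, 0.01% Tween 20. Peptide 2 FRET substrate (2.5 uM) was then added and fluorescence read after 1 h. Seven-point series, up to 25 uM.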
CHIKV nsP2 cell: secondary cell-based test for CHIKV nsP2 protease inhibitors. shares compounds with nsP2pro inh. cell-based CHIKV nsP2 protease reporter assay. Potency, µM (series often up to 51.1 µM), for the others: at the highest dose activity change, negative = inhibition, actives largely listed as inhibitors. 450 compounds, 10% hits. AID 1964100; note: nearly all actives have a fitted effect of over 70% in size
CHIKV NSP2 FL: full-length CHIKV NSP2 protease inhibition, selectivity; shares compounds with nsP2pro inh; Full-length CHIKV NSP2 protease enzymatic counterscreen; Potency, µM (highest dose often 50.7 µM), for inactives: at the top dose activity change, negative = inhibition, most hits filed as inhibitors; 410 compounds, 39% hits; AID 1964101; note: nearly all actives have a fitted effect of over 65% in size
Furin counterscr: selectivity counter-screen for CHIKV nsP2 protease inhibitors: human furin; shares compounds with nsP2pro inh; Recombinant human furin enzymatic counterscreen, fluorogenic substrate; Potency, µM (top dose mostly 50.6 µM), inactives show at the highest dose activity change, negative = inhibition, hits mostly inhibitors; 410 compounds, 6% hits; AID 1964102
Target sequence (P09958 whole entry, looked up): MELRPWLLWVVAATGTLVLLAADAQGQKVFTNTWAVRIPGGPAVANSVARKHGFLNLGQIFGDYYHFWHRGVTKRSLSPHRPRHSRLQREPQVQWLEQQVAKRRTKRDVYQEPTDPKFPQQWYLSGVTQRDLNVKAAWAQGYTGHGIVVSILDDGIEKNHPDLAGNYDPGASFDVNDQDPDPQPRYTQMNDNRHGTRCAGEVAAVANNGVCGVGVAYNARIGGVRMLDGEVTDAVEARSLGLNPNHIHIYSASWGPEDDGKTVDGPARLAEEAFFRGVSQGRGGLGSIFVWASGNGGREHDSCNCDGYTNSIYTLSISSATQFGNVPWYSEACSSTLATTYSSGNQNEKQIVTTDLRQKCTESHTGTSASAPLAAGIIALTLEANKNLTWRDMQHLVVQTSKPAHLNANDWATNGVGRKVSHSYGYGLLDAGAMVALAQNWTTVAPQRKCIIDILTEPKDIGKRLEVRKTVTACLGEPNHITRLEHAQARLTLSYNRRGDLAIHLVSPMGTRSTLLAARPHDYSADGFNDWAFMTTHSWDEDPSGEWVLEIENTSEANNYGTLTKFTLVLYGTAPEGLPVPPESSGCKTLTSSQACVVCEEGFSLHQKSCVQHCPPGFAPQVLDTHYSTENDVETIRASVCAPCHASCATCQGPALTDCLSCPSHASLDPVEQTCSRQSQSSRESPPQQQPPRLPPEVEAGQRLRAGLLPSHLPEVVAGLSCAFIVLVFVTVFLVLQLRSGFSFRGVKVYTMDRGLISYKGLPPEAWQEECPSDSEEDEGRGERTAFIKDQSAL
nsP2 NS23 pep: blocks CHIKV nsP2 protease cleavage of endogenous NS2/3 peptide; shares compounds with nsP2pro inh; Purified CHIKV nsP2 protease, endogenous NS2/3 peptide cleavage; Potency, µM (doses to about 51 µM), inactives show top-dose activity change, negative = inhibition, usual class: inhibitors; 410 compounds, 34% hits; AID 1964103; note: nearly all actives have a fitted effect of over 55% in size
Papain cs: inhibits papain in a CHIKV nsP2 protease selectivity counterscreen | AID 1964104 | purified papain protease activity, enzymatic inhibition | shares compounds with nsP2pro inh | Potency, µM (series often up to 51 µM), for inactives: at the top dose activity change, negative = inhibition, hits mostly inhibitors | 410 compounds, 5% hits
nsP2pro confirm: confirmation of CHIKV nsP2 protease inhibitors. shares compounds with nsP2pro inh. CHIKV nsP2 protease enzymatic activity, qHTS. Potency, µM (titrated, usually from 25.5 µM), inactives show at the top dose activity change, negative = inhibition, usual class: inhibitors. 410 compounds, 43% hits; note: nearly all actives have a fitted effect of over 75% in size
HCV NS3 4A cs: HCV NS3/4A protease inhibition, counterscreen; shares compounds with nsP2pro inh; Potency, µM (doses to about 50.9 µM), actives largely listed as inhibitors; HCV NS3/4A protease biochemical counterscreen; 410 compounds, 20% hits; note: nearly all actives have a fitted effect of over 55% in size
Numbers without * were called inactive; i = inactive; ? = inconclusive; [ ] = dose if it differs, or a comment. Calls come from the whole dose curve. % is set by controls: 0 for no effect and ±100 for the full control effect; potency is the fitted concentration of half-maximal effect.

SMILES	nsP2pro inh	others
CNS(=O)(=O)Cc1ccc2[nH]cc(CCN(C)C)c2c1	-19%
Cc1cc(-c2ccccc2)nc2c(C(=O)Nc3ccc(Cl)c(Cl)c3)cnn12	-5%
C=C1C(=O)O[C@@H]2/C=C(/C)[C@@H](OC(C)=O)C/C=C(\C)C[C@@H](OC(=O)/C(=C/CO)CO)[C@@H]12	-8%[10 µM]
Cc1cc(C(=O)Nc2nc3cccc(Cl)c3n2C2CCCCN(C(=O)/C=C/CN(C)C)C2)ccn1 (stereo not drawn)	i
Cc1ccsc1CN1CCc2nc(Nc3ccccc3)ncc2C1	2%
O=[N+]([O-])c1ccc(S(=O)(=O)Nc2cnc3ccccc3c2)cc1	6.3µM*	CHIKV nsP2 cell=18%;CHIKV NSP2 FL=3%;Furin counterscr=-6%;nsP2 NS23 pep=71%;Papain cs=5%;nsP2pro confirm=7%;HCV NS3 4A cs=i
CCc1ccc(NS(=O)(=O)c2ccc3[nH]c4c(c3c2)CCCCCC4)cc1	-19%
CSc1ccccc1-c1ncc(C)c(NCc2ccc(-c3cccnc3)cc2)n1	-39%
CCNC(=O)c1ccc(-c2ccc3ncnc(NCCc4cnc[nH]4)c3c2)o1	-14%
Cc1ccccc1CC(=O)Nc1cccc(-c2nnc3n2CCCC3)c1	2%
Cc1cc(CCCOc2c(C)cc(-c3noc(C(F)(F)F)n3)cc2C)on1	?	CHIKV nsP2 cell=-7%;CHIKV NSP2 FL=21%;Furin counterscr=-17%;nsP2 NS23 pep=0%;Papain cs=-9%;nsP2pro confirm=-14%;HCV NS3 4A cs=i
CCC(CC)Nc1ncnc2c1CN(C1CCC1)C(=O)CN2C	-9%[39.2 µM]
O=C(c1cccc(Br)c1)N1CCC(N2CCCC2)CC1	-9%
Cc1cc(C)nc(NC(=S)N2CCN(c3cccc(S(C)=O)c3)CC2)c1 (stereo not drawn)	5%
COc1ccc(-c2nc3ccc(OC)cc3s2)cc1	1%
CCCSc1oc(-c2cccs2)nc1S(=O)(=O)c1ccc(C)cc1	-23%
NCCCC[C@H](NC(=O)[C@@H]1CCCN1C(=O)[C@@H]1CSSC[C@H](N)C(=O)N[C@@H](Cc2ccccc2)C(=O)N[C@@H](Cc2ccccc2)C(=O)N[C@@H](CCC(N)=O)C(=O)N[C@@H](CC(N)=O)C(=O)N1)C(=O)NCC(N)=O	-12%
O=C(c1ccc2c(c1)ncn2-c1ccc(Cl)cc1)N1CCCCC1	-6%
CCC(=C(CC)c1ccc(OP(=O)(O)O)cc1)c1ccc(OP(=O)(O)O)cc1	3%[0.199 µM]
Cc1csc(NC(=O)c2ccc(COc3cccc(Cl)c3)o2)n1	0%
CCOc1ccc(-c2noc(CNC(=O)c3cc(-c4ccco4)[nH]n3)n2)cn1	0.79µM*	CHIKV nsP2 cell=?;CHIKV NSP2 FL=8.2µM*;Furin counterscr=-8%;nsP2 NS23 pep=-15%;Papain cs=-5%;nsP2pro confirm=?;HCV NS3 4A cs=i
COc1ccc(CN2C(=O)c3ccccc3NC2c2ccc(OC)c(COc3c(C)cc(NC(C)=O)cc3C)c2)cc1 (stereo not drawn)	-3%
COCC1=C(C(=O)O)N2C(=O)[C@@H](NC(=O)/C(=N\OC)c3csc(N)n3)[C@H]2SC1	-11%
O=C(O)c1ccc(-c2ccc3ncnc(NCCc4cnc[nH]4)c3c2)o1	i
COc1ccnc(NC(=S)N2CCN(c3ccc4ccccc4n3)CC2)c1	4%
SMILES	nsP2pro inh	others
C=C1CC[C@@H](O)[C@]2(C)CC[C@H]3C(=C)C(=O)O[C@@H]3[C@@H]12	12%
O=C(COc1ccccc1Cl)N1CCN(CCc2ccncc2)CC1	-25%
CCN1CCN(c2ncc3c(n2)CCN(Cc2sccc2C)C3)CC1	7%	CHIKV nsP2 cell=?;CHIKV NSP2 FL=12µM*;Furin counterscr=-9%;nsP2 NS23 pep=?;Papain cs=-4%;nsP2pro confirm=?;HCV NS3 4A cs=6.5µM*
O=C(Nc1ccc(=O)n2c1[C@@H]1C[C@@H](CN(C(=O)COc3ccccc3)C1)C2)c1ccccc1	0%
CCCCC(=O)O	-4%
C[C@@H]1O[C@@H](O[C@@H]2[C@@H](O)[C@H](O[C@H]3CC[C@@]4(C)C(CC[C@]5(C)C4CC=C4[C@@H]6CC(C)(C)CC[C@]6(C(=O)O[C@@H]6O[C@H](CO)[C@@H](O)[C@H](O)[C@H]6O)CC[C@]45C)C3(C)C)O[C@H](C(=O)O)[C@H]2O)[C@H](O)[C@H](O)[C@H]1O (stereo partly drawn)	2%[5.1 µM]
Cc1ccnc(NC(=S)N2CCN(c3ncc(C(F)(F)F)cc3Cl)CC2)c1	-3%
OCc1ccc(-c2ccc3ncnc(NCCc4cnc[nH]4)c3c2)o1	1.1µM*	CHIKV nsP2 cell=21µM*;CHIKV NSP2 FL=2%;Furin counterscr=-6%;nsP2 NS23 pep=2%;Papain cs=7%;nsP2pro confirm=82%;HCV NS3 4A cs=10µM*
COc1ccc(-c2cc([C@H]3CN4CC[C@H]3C[C@@H]4COC(=O)NC3CCCCC3)nc(C)n2)cc1	i
CC(C)COc1ccc(-c2ccc(=O)n(CC(=O)NCCc3ccccc3)n2)cc1	i
Cc1ccc(C(=O)Nc2ccc(CN3CCN(C)CC3)c(C(F)(F)F)c2)cc1C#Cc1cnc2[nH]ncc2c1	67%
COc1ccc(C(=O)NCC(c2ccco2)S(=O)(=O)c2cccs2)cc1OC (stereo not drawn)	-17%
COc1cccc(Nc2ncnn3ccc(CN4CC[C@@H](N)[C@H](O)C4)c23)c1	39%
CCOc1ccc(CCNC(=O)c2cc3sccc3n2Cc2ccc(Cl)c(F)c2)cc1OCC	i
COc1ccc(OCC2CN(CC3CC3)[S+](=O)([O-])c3cnccc3O2)cc1 (stereo not drawn)	-4%[10 µM]
OCCN1CCN(CCCN2c3ccccc3Sc3ccc(C(F)(F)F)cc32)CC1	25%
Cc1ccc(CNC(=O)c2nc(SCc3ccc(C)cc3)ncc2Cl)cc1	-23%
COc1nc2ccc(Br)cc2cc1[C@@H](c1ccccc1)[C@@](O)(CCN(C)C)c1cccc2ccccc12	1.2µM*	CHIKV nsP2 cell=?;CHIKV NSP2 FL=?;Furin counterscr=-13%;nsP2 NS23 pep=?;Papain cs=-25%;nsP2pro confirm=7.1µM*;HCV NS3 4A cs=i
O=C(Nc1cccc(C(F)(F)F)c1)c1cc2nc(-c3ccco3)cc(C(F)(F)Cl)n2n1	-2%
Cc1cc(O)c(-c2ccc([C@@H](C)CN(C)C)cc2)c2c1[nH]c(=O)c1sccc12	-6%

Assay outcomes (PubChem BioAssay)
